“And” between values parts separate entries of the source, which are not always exact repeats. Identical values can stand only once. About 83,000 compounds went through this panel and 20% of them were active in at least one assay; those are over-represented in the sample as a whole.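 96-well plates, one dose, 48 hours. Percent growth reported; active if below 10.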 The source made the active and inactive calls.

In one test the test system is BT-549 breast. As to the kind of experiment: NCI-60 one-dose screen, 48 h (100 = growth as untreated, 0 = no growth, -100 = all killed). To be noted: 10 µM unless noted.
Regarding `CCCCn1c(=O)c(C(=O)NCc2ccccc2Cl)c(O)c2ccccc21`, the growth was 47.9% (inactive).

Turning to `O=C(NCCCN1CC1)Nc1cccc2ccccc12`, the growth was 90.3% (inactive) and 105% (inactive).

Turning to `Oc1cc(N2CC2)c(O)cc1N1CC1`, the growth is 30% (inactive).

Consider `CC12CCC3C4CCC(=O)C=C4CCC3C1CC1CC(=O)OC12` (centres undefined), for which the growth is 107% (inactive).

On to `CCOP(=O)(OCC)C(=O)N(CC)CC`, for which the growth is 95.1% (inactive).

As for `C#Cc1cccc(Nc2nc(Cl)nc3cc(NC(=O)CF)ccc23)c1`, the growth was 72.2% (inactive).

For `CC[C@H](C)[C@H](NC(=O)[C@H]1CCCCN1C)C(=O)N(C)[C@H](C(=O)NC12CC(C(=O)N[C@@H](Cc3ccccc3)C[C@H](C)C(=O)OC)(C1)C2)C(C)C`, the growth is 101% (inactive).

Turning to `CN1CCC2(CC1)C(C#N)C(=O)NC(=O)C2C#N` (centres undefined), the growth is 103% (inactive).

For the compound `CC12CCC3C(CCC4CC(O)CCC43C)C1CCC2=O` (centres undefined), the growth was 113% (inactive).

Consider `C=CC[PH+](c1ccccc1)c1ccccc1.C=CC[PH+](c1ccccc1)c1ccccc1.[Pt+2].[S-]c1nc2ccccc2[nH]1.[S-]c1nc2ccccc2[nH]1`, for which the growth is -28.1% (active).

As to `Cc1cc[c-]cc1.Fc1c[c-]c(-c2ccccn2)c(F)c1.[Pt+2].c1ccc([PH+](c2ccccc2)c2ccccn2)cc1`, the growth was 63.2% (inactive).

Take `C=C[Se]CC(=O)/C=C/c1ccccc1`: the growth was 108% (inactive).

In the case of `CCCCCCCCCCCCCCCCCC1OCC(COC(=O)O[C@@H](C(=O)O[C@H]2C[C@@]3(O)[C@@H](OC(=O)c4ccccc4)[C@@H]4[C@]5(OC(C)=O)CO[C@@H]5C[C@H](O)[C@@]4(C)C(=O)[C@H](OC(C)=O)C(=C2C)C3(C)C)[C@@H](NC(=O)c2ccccc2)c2ccccc2)O1` (some centres undefined), the growth was 58.8% (inactive).

With `CC1(C)C=Cc2c(ccc3c2[N+]([O-])=C2C3=C[C@@]34NC(=O)[C@]5(CCCN5C3=O)C[C@@H]4C2(C)C)O1`, the growth is 39.8% (inactive).

In the case of `O=C(O)C1C(C(=O)O)C2(Cl)C(Cl)=C(Cl)C1(Cl)C2(Cl)Cl` (centres undefined), the growth was 104% (inactive) and 107% (inactive).

Take `CNC(=O)O/N=C(\SC)C(=O)N(C)C`: the growth was 101% (inactive).

`C[C@]12CCc3sc(Nc4ccc(F)cc4F)nc3C1=CC[C@@H]1[C@@H]2CC[C@]2(C)C(=O)CC[C@@H]12`: the growth is 59.6% (inactive).

With `N#CC(C#N)=C(C#N)C#N`, the growth was 104% (inactive).

As to `N#CCC(=O)c1ccccc1`, the growth is 116% (inactive).

In the case of `O=C(O)c1ccc(=O)[nH]c1`, the growth is 89.7% (inactive).

Turning to `CC[C@H](C)[C@H](NC(=O)CN(C)C)C(=O)N(C)[C@H](C[C@@H](OC(C)=O)c1nc(C(=O)NC23C4C5C2C2C3C4C52C(=O)OC)cs1)C(C)C` (some centres undefined), the growth was 4.22% (active).

With `CNC(=O)Oc1ccc(Cl)cc1SSc1cc(Cl)ccc1OC(=O)NC`, the growth was 96.4% (inactive).

For the compound `CC(=O)OC1CC2(O)C(CCC3(C)C(c4ccc(=O)oc4)CCC32O)C2(C)CCC(OC3OC(CO)C(O)C(O)C3O)C=C12` (centres undefined), the growth is -85.4% (active).

`Oc1ccc(O)c(Cl)c1`: the growth was 66.3% (inactive) and 96.1% (inactive).

Turning to `CC(=O)Nc1nc2c(s1)C1=CC[C@H]3[C@@H]4CC[C@H](OC(C)=O)[C@@]4(C)CC[C@@H]3[C@@]1(C)CC2`, the growth is 39.2% (inactive).

Regarding `O=C(O)C(F)F`, the growth is 117% (inactive).

As to `CC[C@H](C)[C@H](NC(=O)C12CC(NC)(C1)C2)C(=O)N(C)[C@H](C[C@@H](OC(C)=O)c1nc(C(=O)N[C@@H](Cc2ccccc2)C[C@H](C)C(=O)OC)cs1)C(C)C`, the growth was -22.4% (active).

Take `NC(=O)Oc1cc(OC(N)=O)cc(N(CCCl)CCCl)c1`: the growth is 68.2% (inactive).

For the compound `CC[PH+](CC)CC.O=COC1OC([S-])C(OC=O)C(OC=O)C1OC=O.[Au+]` (centres undefined), the growth is -80.8% (active).

For `CCOC(=O)c1ccccc1C(=O)OCC`, the growth is 95.6% (inactive).

As to `C[C@@H]1C/C=C\C(=O)O[C@H](/C=C/C#C/C=C/C(C)(C)[C@@H](O)c2cccc(O)c2Br)[C@@H](C)/C=C/[C@H](C)C[C@H](OC(N)=O)C1`, the growth was 43.8% (inactive).

With `Cc1c(C)c(N)c(C)c(C)c1N`, the growth was 104% (inactive).

For `Nc1ccc(P(=O)(O)O)cc1`, the growth is 115% (inactive) and 98.3% (inactive).

For `OCCN=Cc1c[nH]c2ccccc12`, the growth is 107% (inactive).

As to `S=P(SP(=S)(c1ccccc1)c1ccccc1)(c1ccccc1)c1ccccc1`, the growth is 109% (inactive).

Regarding `CN1CCc2cc3c(cc2C1O)OCO3` (centres undefined), the growth was -78.9% (active) and 100% (inactive).

Consider `Cc1cc(NC(=O)NCCCOc2ccc(N3C(N)=NC(N)=NC3(C)C)cc2Cl)ccc1S(=O)(=O)F`, for which the growth was 59.9% (inactive).

The test system of a further test is MDA-MB-435 melanoma. Described as above. The following applies: 10 µM unless noted.
For `CCCCn1c(=O)c(C(=O)NCc2ccccc2Cl)c(O)c2ccccc21`, the growth is 98.5% (inactive).

In the case of `O=C(NCCCN1CC1)Nc1cccc2ccccc12`, the growth is 108% (inactive) and 88% (inactive).

For the compound `Oc1cc(N2CC2)c(O)cc1N1CC1`, the growth was 0.0051% (active).

Regarding `CC12CCC3C4CCC(=O)C=C4CCC3C1CC1CC(=O)OC12` (centres undefined), the growth is 112% (inactive).

With `CCOP(=O)(OCC)C(=O)N(CC)CC`, the growth was 97.8% (inactive).

As for `C#Cc1cccc(Nc2nc(Cl)nc3cc(NC(=O)CF)ccc23)c1`, the growth is -19.1% (active).

Turning to `CC[C@H](C)[C@H](NC(=O)[C@H]1CCCCN1C)C(=O)N(C)[C@H](C(=O)NC12CC(C(=O)N[C@@H](Cc3ccccc3)C[C@H](C)C(=O)OC)(C1)C2)C(C)C`, the growth was 108% (inactive).

As to `CN1CCC2(CC1)C(C#N)C(=O)NC(=O)C2C#N` (centres undefined), the growth is 97.6% (inactive).

Regarding `CC12CCC3C(CCC4CC(O)CCC43C)C1CCC2=O` (centres undefined), the growth was 97.7% (inactive).

Regarding `C=CC[PH+](c1ccccc1)c1ccccc1.C=CC[PH+](c1ccccc1)c1ccccc1.[Pt+2].[S-]c1nc2ccccc2[nH]1.[S-]c1nc2ccccc2[nH]1`, the growth was -50.5% (active).

On to `Cc1cc[c-]cc1.Fc1c[c-]c(-c2ccccn2)c(F)c1.[Pt+2].c1ccc([PH+](c2ccccc2)c2ccccn2)cc1`, for which the growth was 39.3% (inactive).

Regarding `C=C[Se]CC(=O)/C=C/c1ccccc1`, the growth is 83.7% (inactive).

In the case of `CCCCCCCCCCCCCCCCCC1OCC(COC(=O)O[C@@H](C(=O)O[C@H]2C[C@@]3(O)[C@@H](OC(=O)c4ccccc4)[C@@H]4[C@]5(OC(C)=O)CO[C@@H]5C[C@H](O)[C@@]4(C)C(=O)[C@H](OC(C)=O)C(=C2C)C3(C)C)[C@@H](NC(=O)c2ccccc2)c2ccccc2)O1` (some centres undefined), the growth was -71.2% (active).

With `CC1(C)C=Cc2c(ccc3c2[N+]([O-])=C2C3=C[C@@]34NC(=O)[C@]5(CCCN5C3=O)C[C@@H]4C2(C)C)O1`, the growth is 47.3% (inactive).

With `O=C(O)C1C(C(=O)O)C2(Cl)C(Cl)=C(Cl)C1(Cl)C2(Cl)Cl` (centres undefined), the growth was 100% (inactive) and 106% (inactive).

Turning to `CNC(=O)O/N=C(\SC)C(=O)N(C)C`, the growth was 116% (inactive).

With `C[C@]12CCc3sc(Nc4ccc(F)cc4F)nc3C1=CC[C@@H]1[C@@H]2CC[C@]2(C)C(=O)CC[C@@H]12`, the growth was 51.5% (inactive).

As to `N#CC(C#N)=C(C#N)C#N`, the growth is 107% (inactive).

With `N#CCC(=O)c1ccccc1`, the growth was 101% (inactive).

Take `O=C(O)c1ccc(=O)[nH]c1`: the growth was 106% (inactive) and 103% (inactive).

For the compound `CC[C@H](C)[C@H](NC(=O)CN(C)C)C(=O)N(C)[C@H](C[C@@H](OC(C)=O)c1nc(C(=O)NC23C4C5C2C2C3C4C52C(=O)OC)cs1)C(C)C` (some centres undefined), the growth is -59.9% (active).

For the compound `CNC(=O)Oc1ccc(Cl)cc1SSc1cc(Cl)ccc1OC(=O)NC`, the growth is 75.5% (inactive).

Turning to `CC(=O)OC1CC2(O)C(CCC3(C)C(c4ccc(=O)oc4)CCC32O)C2(C)CCC(OC3OC(CO)C(O)C(O)C3O)C=C12` (centres undefined), the growth is -90.2% (active).

Consider `Oc1ccc(O)c(Cl)c1`, for which the growth was 102% (inactive) and 109% (inactive).

Take `CC(=O)Nc1nc2c(s1)C1=CC[C@H]3[C@@H]4CC[C@H](OC(C)=O)[C@@]4(C)CC[C@@H]3[C@@]1(C)CC2`: the growth was 4.51% (active).

For the compound `O=C(O)C(F)F`, the growth is 102% (inactive).

`CC[C@H](C)[C@H](NC(=O)C12CC(NC)(C1)C2)C(=O)N(C)[C@H](C[C@@H](OC(C)=O)c1nc(C(=O)N[C@@H](Cc2ccccc2)C[C@H](C)C(=O)OC)cs1)C(C)C`: the growth was -17.5% (active).

Consider `NC(=O)Oc1cc(OC(N)=O)cc(N(CCCl)CCCl)c1`, for which the growth was 65.2% (inactive).

For the compound `CC[PH+](CC)CC.O=COC1OC([S-])C(OC=O)C(OC=O)C1OC=O.[Au+]` (centres undefined), the growth is -72.2% (active).

Regarding `CCOC(=O)c1ccccc1C(=O)OCC`, the growth was 91.5% (inactive).

With `C[C@@H]1C/C=C\C(=O)O[C@H](/C=C/C#C/C=C/C(C)(C)[C@@H](O)c2cccc(O)c2Br)[C@@H](C)/C=C/[C@H](C)C[C@H](OC(N)=O)C1`, the growth is 19.2% (inactive).

`Cc1c(C)c(N)c(C)c(C)c1N`: the growth was 107% (inactive).

For the compound `Nc1ccc(P(=O)(O)O)cc1`, the growth is 107% (inactive) and 105% (inactive).

Take `OCCN=Cc1c[nH]c2ccccc12`: the growth is 103% (inactive).

As for `S=P(SP(=S)(c1ccccc1)c1ccccc1)(c1ccccc1)c1ccccc1`, the growth was 97.5% (inactive).

Turning to `CN1CCc2cc3c(cc2C1O)OCO3` (centres undefined), the growth was 37.8% (inactive) and 102% (inactive).

On to `Cc1cc(NC(=O)NCCCOc2ccc(N3C(N)=NC(N)=NC3(C)C)cc2Cl)ccc1S(=O)(=O)F`, for which the growth is 27.7% (inactive).

(Values after PubChem BioAssay (NCI).)
